High-throughput results deposited in PubChem by National Center for Advancing Translational Sciences (NCATS).
IL1B secr inh – blocks inflammasome-driven IL-1 beta release. hit rate 4.7% among 360,000. activity change, % at 57.5 µM. THP-1 LPS/ATP IL-1B secretion, AlphaLISA, 16 h; stronger effect = lower value; in the data active = activity change below about -50%; inconclusive = mostly about -30% to -49%
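THP-1 cells pretreated 1 hr with compounds (up to 57.5 uM final), then stimulated with LPS (250 ng/mL final) plus ATP (1.25 mM final); secreted IL-1B measured by AlphaLISA after 16 hr, decreased signal indicating inhibition.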
TDP1 cell CPT – DT40-hTDP1 cell growth loss with CPT. chicken DT40 Tdp1-/-;hTDP1 cells + 20 nM CPT, ATP luminescence, 48 h. Potency, µM (top dose mostly 46.2 µM), for inactives: at the top dose activity change, negative = growth inhibition, hits mostly inhibitors. hit rate 12% among 420,000. AID 686979; also: potency is read from the fitted curve at half-maximal effect; nearly all actives have a fitted effect of over 55% in size
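Cell growth measured by CellTiter-Glo luminescence after a minimum 48 h, 37 C compound exposure with 20 nM CPT in Tdp1-knockout DT40 cells stably expressing hTDP1, seeded 400/well; qHTS titration format.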
HT1080 IDH1KD tx – kills HT-1080 cells with IDH1 knockdown; HT-1080 IDH1 knockdown viability, ATP luminescence, 48 h; Potency, µM (highest dose often 46.1 µM), for inactives: at the highest dose activity, negative = toxicity, actives largely listed as cytotoxic; hit rate 2% among 360,000; AID 686971;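 also: potency is read from the fitted curve at half-maximal effect; 0% = DMSO wells and -100% = cell-free medium wells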
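Viability of IDH1-knockdown HT-1080 fibrosarcoma cells was assessed by CellTiter-Glo after 48 h at 37 °C with titrated compound; concentration-effect curves were classified by fit quality and response size.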
HT1080-NT tox – kills 2HG-producing HT-1080-NT fibrosarcoma cells; HT-1080-NT fibrosarcoma viability, CellTiter-Glo ATP luminescence, 48 h; Potency, µM (series often up to 46.1 µM), for inactives: at the highest dose activity, negative = less viability, hits mostly cytotoxic; hit rate 1.6% among 360,000; AID 686970;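 also: NT is the 2HG producing partner of a matched IDH1 knockdown line; potency is read from the fitted curve at half-maximal effect; 0% = DMSO-treated cells and -100% = media-only wells without cells; nearly all actives have a fitted effect of over 55% in size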
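Read-out is CellTiter-Glo luminescence after 10 minutes at room temperature, following 48 hours' compound treatment of HT-1080-NT cells (750 cells/well, RPMI, 5% FBS, 37 degrees C).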
DT40 TDP1 no CPT – qHTS for Inhibitors of human tyrosyl-DNA phosphodiesterase 1 (TDP1): qHTS in cells in absence of CPT. AID 686978, 2013. Potency, µM (series often up to 46.2 µM), without a hit: at the top dose activity change, negative = growth inhibition, hits mostly inhibitors. hit rate 15% among 420,000. DT40 Tdp1-/- hTDP1 cells, no CPT, ATP luminescence, 48 h; also: potency is read from the fitted curve at half-maximal effect; nearly all actives have a fitted effect of over 55% in size
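Luminescent ATP content (CellTiter-Glo) served as the growth readout. Knockout chicken DT40 cells expressing human TDP1 were exposed to compounds without camptothecin for a minimum 48 hr at 37 °C.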
The depositor's hits bear a star; ? = inconclusive; · = not tested or not shown; [ ] = another dose, or the depositor's remark. An excerpt weighted towards active compounds, which were near 19% of everything screened. Unless noted, calls follow the shape of the dose curve; as a rule, active = well fitted curve in the direction sought with a large enough effect; inconclusive = small, poorly fitted or top-dose-only effect, or another doubt; inactive = no such curve, though single readings can be large; an effect the other way counts as inactive or inconclusive. Unless noted, % is scaled to controls: 0 for no effect and ±100 for the full control effect.

SMILES	IL1B secr inh	TDP1 cell CPT	HT1080 IDH1KD tx	HT1080-NT tox	DT40 TDP1 no CPT
COc1ccc(OC)c(Nc2nc(C)nc3c2oc2ccccc23)c1	10	23µM*	-3%	-4%	21µM*
Clc1ccc(-n2ncc3c(NCC4CCCO4)ncnc32)cc1 (centres undefined)	-14	16µM*	?	?	16µM*
O=[N+]([O-])c1cccc(-c2ccc(C(=S)N3CCN(c4ccc(F)cc4)CC3)o2)c1	-3	-17%	1%	1%	-12%
N#Cc1c(N)nc(SCC(=O)OCc2ccccc2)c(C#N)c1-c1ccco1	15	-1%	17%	9%	-5%
CCN1CCN(Cc2ccc(NC(=O)c3ccc(C)c(NC(=O)c4ccno4)c3)cc2C(F)(F)F)CC1	-65*	13µM*	-10%	-14%	6.5µM*
CCn1c2ccc(F)cc2c2nnc(NN)nc21	16	?	9%	4%	16µM*
COc1ccc(N2CC(O)(c3ccc(OC(F)F)cc3)[N+]3=C2CCCC3)cc1 (centres undefined)	-54*	16µM*	-8%	-14%	?
CCN(CC)CCNc1ccc(C)c2sc3ccc(O)cc3c(=O)c12	-101*	0.16µM*	?	-23%	0.15µM*
CC(=O)N1N=C(c2ccco2)CC1c1cc2ccc(C)cc2nc1Cl (centres undefined)	0	?	10%	11%	?
Cc1cc(NC(=O)/C=C/c2ccc(F)cc2)n(-c2nc3ccccc3[nH]2)n1	7	?	-3%	-13%	15µM*
Cc1cc(N)c2ccccc2n1	-16	18%	4%	5%	-11%
CC1CCN(c2ccc(NC(=S)NC(=O)c3ccc(-c4cccc([N+](=O)[O-])c4)o3)cc2)CC1	-15	11µM*	6.3µM*	?	10µM*
O=c1[nH]cnc2c1c(-c1ccccc1)cn2-c1ccc(Br)cc1	?	?	-19%	-15%	16µM*
CCOC(=O)[C@]12CCCC=C1N(CCC1=CCCCC1)C(=O)[C@H](CC(=O)NCc1cccs1)C2	-3	?	-19%	-5%	21µM*
C/C(=N\NC(=O)c1nn(C)c(C)c1Br)c1cccc(NC(=O)c2ccc(F)cc2)c1	0	?	9%	1%	16µM*
Cc1nc2ccc(C(=O)N3c4ccccc4N=C(c4ccc(C(F)(F)F)cc4)C3C(=O)NC(C)(C)C)cc2[nH]1 (centres undefined)	37	?	?	?	15µM*
O=c1cc(-c2ccc([N+](=O)[O-])cc2)c2cc3c(cc2[nH]1)OCCO3	?	?	-29%	22%	10µM*
CC(C(=O)Nc1ccccc1-c1ccccc1)N(C)Cc1nc2ccccc2c(=O)[nH]1 (centres undefined)	18	13µM*	23µM*	23µM*	21µM*
COc1ccccc1C(=O)N1CCCC(c2nc(-c3cc(OC)c(OC)c(OC)c3)no2)C1 (centres undefined)	7	-18%	18%	6%	?
COc1ccc(CCNC(=O)C2CCN(S(=O)(=O)c3cccc4cccnc34)CC2)cc1OC	28	16µM*	3%	1%	?
CCOc1ccc2nc(N3CCCC(C(=O)NCC4CCCO4)C3)sc2c1 (centres undefined)	-2	-27%	0%	-9%	-16%
CSc1ncc(Cl)c(C(=O)Nc2c(C(=O)Nc3cccc(C)c3)oc3ccccc23)n1	·	-1%	·	·	16%
O=C(NC1CCCCCC1)C1CCN(S(=O)(=O)c2ccccc2)CC1	-10	-4%	-4%	-1%	-29%
COc1ccc(NC(=O)c2cccc(N3C(=O)C4CC=C(C)CC4C3=O)c2)c(OC)c1 (centres undefined)	21	?	3%	3%	12µM*
CCOC(=O)N1CCC(N2CCN(c3ccccc3)CC2)CC1	7	-1%	2%	3%	-4%
SMILES	IL1B secr inh	TDP1 cell CPT	HT1080 IDH1KD tx	HT1080-NT tox	DT40 TDP1 no CPT
Cc1ccc(NC(=O)c2cnn3c2NC(=C2CC2)C=C3C(F)F)cc1C	·	-1%	·	·	?
Cc1ccc(OCCCC(=O)Nc2ccc(Br)cc2)cc1	22	?	5%	8%	-18%
COc1ccc(CCNC(=O)c2cnn3c2NC(=C2CC2)C=C3C(F)F)cc1OC	·	11µM*	·	·	13µM*
CCCOc1cccc(C(=O)Nc2cc(NC(=O)c3ccco3)ccc2OC)c1	-10	?	1%	9%	?
COc1ccc(-c2csc3ncnc(Nc4cccc(F)c4)c23)cc1	·	?	·	·	-31%
COc1ccc(C(=O)/C=C/c2ccc(OC(=O)c3cc(OC)c(OC)c(OC)c3)cc2)cc1	-83*	?	?	?	21µM*
CC(C)OCCCNc1nc2c(cnn2C)c(=O)[nH]1	7	-13%	-2%	-5%	-11%
Cc1nc2[nH]c(=O)n(O)c(=O)c2s1	18	?	11%	-11%	26µM*
CCOC(=O)N1CCN(CC(O)COc2cc(C)ccc2C(C)C)CC1 (centres undefined)	-4	-29%	11%	9%	8.2µM*
CN(C)c1ccc(/C=C2\C(=O)/C(=C/c3ccc(N(C)C)cc3)c3ccccc32)cc1	·	?	·	·	7.1µM*
OC1(c2cccnc2)CCN(Cc2ccc3c(c2)CN(Cc2cc(F)cc(F)c2)CCO3)CC1	·	5%[9.04 µM]	·	·	?
COc1cc(NC(=O)CCCN2C(=O)CCn3nc(-c4cn(C)c5ccccc45)cc32)cc(OC)c1	·	?	·	·	18µM*
O=C(c1sccc1-c1ccccc1)N1CCN(S(=O)(=O)c2ccccc2F)CC1	5	15µM*	-1%	0%	?
CCN(CC(=O)NC(C)(C)C)Cc1cc(=O)n2c(-c3ccccc3)csc2n1	50	-1%	-3%	9%	-30%
CCNC(=S)N/N=C(\C)c1ccc2ccccc2c1OC(F)F	32	23µM*	-17%	-19%	16µM*
O=C1C(Nc2ccccc2)=C/C(=N/S(=O)(=O)c2cccs2)c2ccccc21	-99*	2.9µM*	?	?	4.6µM*
O=C(CCN1CCOCC1)N1c2ccccc2Sc2ccc(Cl)cc21	-3	?	0%	-5%	?
Cc1cccc(-c2nc3sc(C)cc3c(=O)o2)c1	25	-21%	13%	22%	?
Cc1cc(OCC(=O)Nc2ccc(-c3nc4cc(Cl)ccc4o3)cc2)cc(C)c1Cl	·	9%	·	·	-2%
COc1ccc(CCNC(=O)Cn2c(=O)c3cccn3c3ccc(F)cc32)c(OC)c1	·	?	·	·	-22%
COc1ccc2oc(-c3ccc(C)c(NC(=O)c4ccc(N5CCOCC5)c([N+](=O)[O-])c4)c3)nc2c1	39	-19%	3%	2%	?
Cc1ccc2nc(-c3ccc(C)c(NC(=O)COc4ccccc4Cl)c3)oc2c1	·	-27%	·	·	12%
